PubChem BioAssay (NCATS)
Inconclusive results are not listed. Entries that show only a call come without a potency. Active and inactive are the calls of the source. Unless noted, the call rests on the fitted dose curve; in most records, active means well fitted curve in the direction sought with a large enough effect; inconclusive means small, poorly fitted or top-dose-only effect, or another doubt; inactive means no such curve, though single readings can be large; an effect the other way counts as inactive or inconclusive.

Test system: not listed separately
Experiment: P-glycoprotein substrates identified in KB-8-5-11 adenocarcinoma cell line, qHTS therapeutic library screen (AID 1346987); further: nearly all actives have a fitted effect of over 65% in size; further: potency means the concentration at half of the fitted maximal effect
Details: KB-8-5-11 (P-gp overexpressing) viability, CellTiter-Glo, 72 h; series mostly up to 44.5 µM
Summary of the method: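 Luminescence from CellTiter-Glo, read 5 min after addition, quantified survival of KB-8-5-11 (P-gp-overexpressing) cells exposed to compounds for 72 h. AC50 was derived from concentration-response curves.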

Structure (SMILES)	Potency
CCCCCCCCCCCCCCCCCC(=O)O	inactive
O=C(O)c1ccccc1Nc1cccc(C(F)(F)F)c1	inactive
O=C(CS)Nc1ccccc1	inactive
Cc1c(N)c(=O)n(-c2ccccc2)n1C	inactive
CN(C)c1ccc(N=NS(=O)(=O)O)cc1	inactive
Cc1c(Nc2ncccc2C(=O)O)cccc1C(F)(F)F	inactive
CO[C@@]1(NC(=O)Cc2cccs2)C(=O)N2C(C(=O)O)=C(COC(N)=O)CS[C@@H]21	inactive
Nc1c(CC(=O)O)cccc1C(=O)c1ccc(Br)cc1	inactive
O=C(Nc1ccc2[nH]ncc2c1)C1CCC1	inactive
CCCSc1ccc2nc(NC(=O)OC)[nH]c2c1	0.556 µM (active)

Test system: not listed separately
Experiment: Natriuretic polypeptide receptor (hNpr1) antagonism - Pilot counterscreen GloSensor control cell line (AID 1347045; calls by dose curve; further: potency means the concentration at half of the fitted maximal effect)
Details: HEK293 cGMP GloSensor cells, SNP-stimulated luminescence, 20 min; series mostly up to 38.3 µM
Summary of the method: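 Cells were first seeded and incubated overnight at 37C, then loaded with 2% GloSensor substrate for 2 h. Compounds were added for 30 min at room temperature, followed by a baseline read, 50 uM SNP and a final read after 20 min.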

Structure (SMILES)	Potency
CN1CCc2cc(O)c(O)cc2C(c2ccccc2)C1 (stereo not given)	inactive
CCc1c(C(=O)NCCc2ccc(N3CCCCC3)cc2)[nH]c2ccc(Cl)cc12	inactive
N.N.O=C(O)C1(C(=O)O)CCC1.[Pt]	inactive
N#C/C(=C\c1c[nH]c2ccccc12)C(=O)c1ccc(O)c(O)c1	inactive
CCCCN1CCC(n2c(=O)[nH]c3ccccc32)CC1	inactive
CCCC1(C)C(C#N)(C#N)C1(C#N)C#N	5.85 µM (active)
CC(COc1ccc(/C=C/c2ccccc2)cc1)[N+](C)(C)C (stereo not given)	inactive
O=C(O)[C@@H]1C[C@H](C(=O)O)N1	inactive
C[N+](C)(C)CC(=O)[O-]	inactive

Target: Atrial natriuretic peptide receptor 1 (Homo sapiens) (UniProt P16066)
Experiment: Natriuretic polypeptide receptor (hNpr1) antagonism - Pilot screen (AID 1347049; calls by dose curve;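 further: agonist-evoked cGMP luminescence read 20 min after hNppA addition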; further: potency means the concentration at half of the fitted maximal effect)
Details: hNpr1 cells, antagonist mode cGMP read-out; series mostly up to 57.5 µM
Summary of the method: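 cGMP-sensor HEK293/hNpr1 cells, 1500/well, plated overnight at 37C. 2% GloSensor reagent, 2 h RT. Compound (23 nL pin transfer) 30 min RT, baseline luminescence pre-read. 0.1 nM hNppA, 20 min RT, post-read.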

Atrial natriuretic peptide receptor 1 (Homo sapiens), sequence (P16066 whole entry, looked up): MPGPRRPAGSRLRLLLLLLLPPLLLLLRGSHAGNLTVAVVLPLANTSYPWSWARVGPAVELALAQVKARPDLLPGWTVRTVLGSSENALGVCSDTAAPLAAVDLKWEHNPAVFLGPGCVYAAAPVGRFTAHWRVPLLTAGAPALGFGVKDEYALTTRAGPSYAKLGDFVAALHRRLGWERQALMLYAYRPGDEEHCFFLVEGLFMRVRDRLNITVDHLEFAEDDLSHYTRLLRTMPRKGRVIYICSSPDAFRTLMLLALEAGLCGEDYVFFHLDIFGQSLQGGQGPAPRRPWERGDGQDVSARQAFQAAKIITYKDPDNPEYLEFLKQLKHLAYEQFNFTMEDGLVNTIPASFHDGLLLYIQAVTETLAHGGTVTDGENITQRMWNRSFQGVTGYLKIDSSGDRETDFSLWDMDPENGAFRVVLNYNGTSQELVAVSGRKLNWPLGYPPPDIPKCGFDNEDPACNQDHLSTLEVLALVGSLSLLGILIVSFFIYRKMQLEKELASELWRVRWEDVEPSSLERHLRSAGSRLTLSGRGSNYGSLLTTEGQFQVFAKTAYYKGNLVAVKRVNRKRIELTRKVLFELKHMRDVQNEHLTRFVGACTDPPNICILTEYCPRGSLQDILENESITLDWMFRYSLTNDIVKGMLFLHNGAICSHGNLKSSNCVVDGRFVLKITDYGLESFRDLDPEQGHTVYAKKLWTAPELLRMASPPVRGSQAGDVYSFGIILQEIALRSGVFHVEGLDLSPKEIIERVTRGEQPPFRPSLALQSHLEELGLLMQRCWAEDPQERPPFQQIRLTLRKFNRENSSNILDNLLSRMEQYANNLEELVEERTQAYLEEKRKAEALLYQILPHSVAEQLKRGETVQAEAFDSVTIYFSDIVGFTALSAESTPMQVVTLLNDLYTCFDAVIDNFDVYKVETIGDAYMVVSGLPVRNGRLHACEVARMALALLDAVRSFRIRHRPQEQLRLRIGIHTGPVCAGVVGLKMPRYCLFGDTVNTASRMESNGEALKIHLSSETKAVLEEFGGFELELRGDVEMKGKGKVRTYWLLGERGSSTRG

Structure (SMILES)	Potency
CN1CCc2cc(O)c(O)cc2C(c2ccccc2)C1 (stereo not given)	inactive
CCc1c(C(=O)NCCc2ccc(N3CCCCC3)cc2)[nH]c2ccc(Cl)cc12	inactive
N.N.O=C(O)C1(C(=O)O)CCC1.[Pt]	inactive
N#C/C(=C\c1c[nH]c2ccccc12)C(=O)c1ccc(O)c(O)c1	inactive
CCCCN1CCC(n2c(=O)[nH]c3ccccc32)CC1	inactive
CCCC1(C)C(C#N)(C#N)C1(C#N)C#N	8.49 µM (active)
CC(COc1ccc(/C=C/c2ccccc2)cc1)[N+](C)(C)C (stereo not given)	inactive
O=C(O)[C@@H]1C[C@H](C(=O)O)N1	inactive
C[N+](C)(C)CC(=O)[O-]	inactive

Target: Atrial natriuretic peptide receptor 2 (Homo sapiens) (UniProt P20594)
Experiment: Natriuretic polypeptide receptor (hNpr2) antagonism - Pilot subtype selectivity assay (AID 1347050; calls by dose curve; further: potency means the concentration at half of the fitted maximal effect)
Details: NPR2-expressing cells, cGMP antagonist-mode read-out; series mostly up to 38.3 µM
Summary of the method: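 Luminescence from a genetically encoded cGMP luciferase biosensor in hNpr2-expressing HEK293 cells is read before and 20 min after adding 1 nM hNppC. Test compounds, in interplate 1:5 titrations, are added 30-50 min ahead of the agonist.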

Atrial natriuretic peptide receptor 2 (Homo sapiens), sequence (P20594 whole entry, looked up): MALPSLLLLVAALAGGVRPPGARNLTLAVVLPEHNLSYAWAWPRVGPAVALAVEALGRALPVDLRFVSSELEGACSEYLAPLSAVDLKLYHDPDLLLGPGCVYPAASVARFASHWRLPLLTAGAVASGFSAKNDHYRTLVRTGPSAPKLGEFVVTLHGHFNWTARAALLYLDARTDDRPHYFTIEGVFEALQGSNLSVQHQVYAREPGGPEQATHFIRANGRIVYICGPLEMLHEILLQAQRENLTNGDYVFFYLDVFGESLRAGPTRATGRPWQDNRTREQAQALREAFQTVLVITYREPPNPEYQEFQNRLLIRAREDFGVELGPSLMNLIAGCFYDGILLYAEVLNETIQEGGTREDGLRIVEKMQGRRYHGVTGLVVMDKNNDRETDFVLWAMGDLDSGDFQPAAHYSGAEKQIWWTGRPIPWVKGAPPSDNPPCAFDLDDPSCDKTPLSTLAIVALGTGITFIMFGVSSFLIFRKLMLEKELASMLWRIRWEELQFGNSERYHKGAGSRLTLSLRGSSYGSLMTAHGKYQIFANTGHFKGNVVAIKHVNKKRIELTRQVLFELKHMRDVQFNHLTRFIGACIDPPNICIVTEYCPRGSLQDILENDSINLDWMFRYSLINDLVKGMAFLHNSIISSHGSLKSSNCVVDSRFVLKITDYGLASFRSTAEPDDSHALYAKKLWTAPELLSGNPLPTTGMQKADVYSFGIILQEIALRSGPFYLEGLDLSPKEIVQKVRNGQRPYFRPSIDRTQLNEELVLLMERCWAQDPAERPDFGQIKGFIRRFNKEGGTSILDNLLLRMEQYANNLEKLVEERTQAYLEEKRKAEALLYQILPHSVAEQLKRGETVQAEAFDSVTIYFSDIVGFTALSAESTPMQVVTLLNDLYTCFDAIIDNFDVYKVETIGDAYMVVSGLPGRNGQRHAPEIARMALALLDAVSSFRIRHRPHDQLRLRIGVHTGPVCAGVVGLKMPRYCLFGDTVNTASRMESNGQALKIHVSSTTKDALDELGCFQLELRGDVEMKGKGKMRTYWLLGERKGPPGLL

Structure (SMILES)	Potency
CN1CCc2cc(O)c(O)cc2C(c2ccccc2)C1 (stereo not given)	inactive
CCc1c(C(=O)NCCc2ccc(N3CCCCC3)cc2)[nH]c2ccc(Cl)cc12	inactive
N.N.O=C(O)C1(C(=O)O)CCC1.[Pt]	inactive
N#C/C(=C\c1c[nH]c2ccccc12)C(=O)c1ccc(O)c(O)c1	inactive
CCCCN1CCC(n2c(=O)[nH]c3ccccc32)CC1	inactive
CCCC1(C)C(C#N)(C#N)C1(C#N)C#N	4.65 µM (active)
CC(COc1ccc(/C=C/c2ccccc2)cc1)[N+](C)(C)C (stereo not given)	inactive
O=C(O)[C@@H]1C[C@H](C(=O)O)N1	inactive
C[N+](C)(C)CC(=O)[O-]	inactive

Test system: not listed separately
Experiment: NS1 protein of Zika virus - qHTS assay to identify small molecule inhibitors in human HEK 293 cells (AID 1347053); further: nearly all actives have a fitted effect of over 55% in size
Details: HEK293 ZIKV MR766 infection, NS1 TR-FRET, 24 h; series mostly up to 46.1 µM
Summary of the method: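 Compound-treated (1 h pre-infection) HEK 293 cells infected with ZIKV MR766, MOI = 0.5; after 24 h at 37 C, NS1 read by TR-FRET; data normalized to uninfected and infected controls.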

Structure (SMILES)	Potency
CCCCCCOc1ccccc1C(N)=O	inactive
COC(=O)C1=C(C)NC(C)=C(C(=O)OCC(C)=O)C1c1ccccc1[N+](=O)[O-] (stereo not given)	inactive
c1ccc2sc(SN3CCOCC3)nc2c1	inactive
N=C(N)N	inactive
CCCCN(CC)c1nc(C)nc2c1c(C)cn2-c1c(C)cc(C)cc1C	inactive
O=C(Nc1ccc(C(=O)O)c(O)c1)c1ccccc1	inactive
CCCCCCCCCCCCCCCC(=O)OC(C)C	inactive
CCOc1ccc2nc(S(N)(=O)=O)sc2c1	inactive
Cc1nc2ccccc2n1Cc1ccc(Cl)cc1	inactive
CCOC(=O)c1ccccc1O	inactive
C=CCCCCCCCCC(=O)O	inactive
COc1cc2c3cc1Oc1cc(ccc1O)C[C@@H]1c4c(cc(OC)c(O)c4Oc4ccc(cc4)C[C@@H]3N(C)CC2)CC[N+]1(C)C	inactive
CN(CCCOc1ccc(Cc2ccccc2)cc1)CCC(=O)O	inactive
CCCCCCCCCCCC(=O)[O][Sn]([CH2]CCC)([CH2]CCC)[O]C(=O)CCCCCCCCCCC	inactive
Cc1ccc(C(=O)c2ccc(CC(=O)O)n2C)cc1	inactive
O=C(Nc1ccc2c(c1)CCN(Cc1ncn[nH]1)C2)c1ccccc1-c1ccc(C(F)(F)F)cc1	inactive
Nc1ccc(C(=O)O)c(O)c1	inactive
CCCCCCCCCCCCCCCCCC(=O)O	inactive
O=C(O)c1ccccc1Nc1cccc(C(F)(F)F)c1	inactive
O=C(CS)Nc1ccccc1	inactive
Cc1c(N)c(=O)n(-c2ccccc2)n1C	inactive
CN(C)c1ccc(N=NS(=O)(=O)O)cc1	inactive
Cc1c(Nc2ncccc2C(=O)O)cccc1C(F)(F)F	inactive
CO[C@@]1(NC(=O)Cc2cccs2)C(=O)N2C(C(=O)O)=C(COC(N)=O)CS[C@@H]21	inactive
Nc1c(CC(=O)O)cccc1C(=O)c1ccc(Br)cc1	inactive
O=C(Nc1ccc2[nH]ncc2c1)C1CCC1	inactive
CCCSc1ccc2nc(NC(=O)OC)[nH]c2c1	inactive

Target: Tyrosine-protein phosphatase non-receptor type substrate 1 (Homo sapiens) + Leukocyte surface antigen CD47 (Homo sapiens) (UniProt P78324+Q08722)
Experiment: CD47-SIRPalpha protein protein interaction - LANCE assay qHTS validation (AID 1347057; active means well fitted curve in the direction sought with a large enough effect in the signal ratio, with a control signal flat, not every such curve was filed as active; the % refers to the signal ratio)
Details: Recombinant CD47-His / biotin-SIRPalpha, TR-FRET ratio; series mostly up to 38.3 µM
Summary of the method: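 Inhibition of soluble CD47/SIRPalpha ectodomain association by titrated compounds, measured as 665/615 nm time-resolved FRET ratio after sequential 30 min room-temperature incubations.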

Tyrosine-protein phosphatase non-receptor type substrate 1 (Homo sapiens) + Leukocyte surface antigen CD47 (Homo sapiens), sequence (P78324 whole entry, looked up): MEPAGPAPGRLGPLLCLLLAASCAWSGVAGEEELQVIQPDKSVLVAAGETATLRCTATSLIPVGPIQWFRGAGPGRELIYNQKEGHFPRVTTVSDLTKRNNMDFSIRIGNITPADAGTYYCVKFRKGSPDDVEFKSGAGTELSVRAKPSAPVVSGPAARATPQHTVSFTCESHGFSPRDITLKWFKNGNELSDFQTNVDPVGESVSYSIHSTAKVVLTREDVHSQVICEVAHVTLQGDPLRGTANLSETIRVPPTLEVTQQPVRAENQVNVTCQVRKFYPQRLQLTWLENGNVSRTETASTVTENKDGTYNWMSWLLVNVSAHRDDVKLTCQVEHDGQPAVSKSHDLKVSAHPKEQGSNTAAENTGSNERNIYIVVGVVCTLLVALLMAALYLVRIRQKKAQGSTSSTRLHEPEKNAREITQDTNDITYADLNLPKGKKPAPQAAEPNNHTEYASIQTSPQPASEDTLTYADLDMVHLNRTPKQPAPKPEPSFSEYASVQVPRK
Tyrosine-protein phosphatase non-receptor type substrate 1 (Homo sapiens) + Leukocyte surface antigen CD47 (Homo sapiens), sequence (Q08722 whole entry, looked up): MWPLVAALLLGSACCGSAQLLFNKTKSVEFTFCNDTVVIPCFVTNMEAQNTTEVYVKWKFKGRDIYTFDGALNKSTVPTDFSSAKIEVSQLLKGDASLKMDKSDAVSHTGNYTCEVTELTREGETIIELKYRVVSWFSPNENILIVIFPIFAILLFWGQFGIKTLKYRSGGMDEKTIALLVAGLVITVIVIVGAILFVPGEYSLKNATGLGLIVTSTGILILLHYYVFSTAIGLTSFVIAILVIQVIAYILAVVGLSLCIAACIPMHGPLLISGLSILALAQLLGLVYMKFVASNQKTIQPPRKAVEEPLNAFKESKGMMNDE

Structure (SMILES)	Potency
CCCCN(CC)c1nc(C)nc2c1c(C)cn2-c1c(C)cc(C)cc1C	inactive
CCN(CC)CCCCNc1ncc2cc(-c3c(Cl)cccc3Cl)c(NC(=O)NC(C)(C)C)nc2n1	inactive
COC(=O)C1=C(C)NC(C)=C(C(=O)OC)C1c1cccc(NC(=O)NCCCN2CCC(c3cccc(OC)c3)CC2)c1	inactive
CN(CCCOc1ccc(Cc2ccccc2)cc1)CCC(=O)O	inactive
O=C(Nc1ccc2c(c1)CCN(Cc1ncn[nH]1)C2)c1ccccc1-c1ccc(C(F)(F)F)cc1	inactive
O=C(Nc1ccc2[nH]ncc2c1)C1CCC1	inactive
